The text below walks through data of PubChem BioAssay (EPA / NIEHS).

Values joined by “and” are separate entries in the source; they are usually repeats but may differ in a detail not shown here. Identical values can stand only once. A structure can be active in one record and inactive in another. Active and inactive are the calls of the source. The calls were made as follows: active = hit-call score of the fitted dose curve at least 0.9, where 1 is the maximum; inactive = score below 0.9.

Read-out in the experiment: Basic fibroblast growth factor (bFGF), FGF2 (gene 2247)
The experiment in a line: BSK_MyoF_bFGF: BioMAP Diversity Plus: MyoF Assay for Basic fibroblast growth factor (bFGF) Biomarker Activity (AID 2284246). The following applies: primary human lung fibroblasts. The method, then: BSK_MyoF is a cell-based, multiplexed-readout assay that uses lung fibroblasts, a human […] primary cell, with measurements taken at 24 hours after chemical dosing in a microplate: 96-well plate.BSK_MyoF_bFGF is an assay component measured in the BSK_MyoF assay. It measures bFGF antibody related to regulation of gene expression using ELISA technology.Data from the assay component BSK_MyoF_bFGF was analyzed at the endpoint, BSK_MyoF_bFGF, in the positive analysis fitting direction relative to DMSO as the negative control and baseline of activity. Using a type of binding reporter, gain or loss-of-signal activity can be used to understand protein changes. To generalize the intended target to other relatable targets, this assay endpoint is annotated to the 'growth factor' intended target family, where the subfamily is 'basic fibroblast growth factor '.
The levels of cell surface (or secreted, indicated by the prefix "s") biomarker endpoints were measured by ELISA. Overt cytotoxicity to cells in confluent adherent cultures (all systems other than the BT system) was assessed by measuring total protein levels using sulforhodamine B (SRB) staining in parallel cultures at the time of biomarker measurements, indicated as SRB endpoints. For proliferation assays for adherent cell types, individual cell types are cultured at sub-confluence and relative cell numbers quantified by SRB staining at time points optimized for each system (48 h: 3C and CASM3C systems; 72 h: BT and HDF3CGF systems; 96 h: SAg system). SRB was performed by staining cells with 0.1% SRB after fixation with 10% TCA and reading wells at 560 nm.Viability and proliferation of PBMC (T cells) was quantified by Alamar Blue reduction for the SAg and BT systems. For PBMC viability (referred to as PBMC Cytotoxicity within the assay endpoint names), cells were plated (75,000/well in a 96-well plate) and then chemical samples added for 1 h before addition of activators, SEB and TSST-1 (20 ng/mL final concentration each). Cells were incubated for 90 h. Then, Alamar Blue (20 uL/well) (Invitrogen, Cat DAL1100) was added for 6 h, and the plates were read with a fluorescence microplate reader at 546/580 nm (excitation/emission). For PBMC proliferation, cells were plated and activated as above but incubated for only 16 h prior to addition of Alamar Blue. Plates were read after 6 h.
As for `OCC(F)(F)C(F)(F)C(F)(F)C(F)(F)C(F)(F)C(F)(F)CO`, the outcome was inactive.

On to `Cc1cnccn1`, for which the outcome was inactive.

In the case of `OCC(O)CC(F)(F)C(F)(F)C(F)(F)C(F)(F)C(F)(F)C(F)(F)C(F)(F)C(F)(F)F` (stereo not given), the outcome was inactive.

As for `O=C1C=CC(=O)N1c1ccc(Cc2ccc(N3C(=O)C=CC3=O)cc2)cc1`, the AC50 was 5.53 µM (active).

In the case of `C=CC(=O)OCC(F)(F)C(F)(F)C(F)(F)COC(=O)C=C`, the AC50 is 15.9 µM (active) and 14.7 µM (active).

Regarding `O=C(F)C1(F)C(F)(F)C(F)(F)C(F)(F)C(F)(F)C1(F)F`, the outcome was inactive.

As for `C[C@]12CC[C@H]3C(=CCc4cc(O)ccc43)[C@@H]1CCC2=O`, the result was inactive.

With `O=C(Cl)C(F)(F)C(F)(F)C(F)(F)C(F)(F)C(F)(F)C(F)(F)F`, the outcome was inactive.

For `O=C(O)CCC(F)(F)C(F)(F)C(F)(F)C(F)(F)C(F)(F)C(F)(F)C(F)(F)F`, the outcome was inactive.

Consider `C=CC(=O)OCC(F)(F)C(F)(F)C(F)(F)C(F)(F)C(F)(F)C(F)(F)C(F)(F)C(F)F`, for which the outcome was inactive.

As for `OCC(O)CC(F)(F)C(F)(F)C(F)(F)C(F)(F)F` (stereo not given), the outcome was inactive.

As to `O=C(O)C(F)(F)C(F)(F)C(F)(F)OC(F)(C(F)(F)F)C(F)(F)F`, the result was inactive.

In the case of `NC(O)(C(F)(F)F)C(F)(F)F`, the result was inactive.

With `FC(F)(F)C(F)(F)C(F)(F)C(F)(F)C(F)(F)C(F)(F)C(F)(F)CCI`, the outcome was inactive.

For `O=C(O)C(F)(F)OC(F)(F)C(F)(F)OC(F)(F)C(F)(F)OC(F)(F)F`, the outcome was inactive.

For the compound `OCC(F)(F)C(F)(F)C(F)(F)CO`, the result was inactive.

In the case of `O=C(Cl)C(F)(F)C(F)(F)C(F)(F)C(F)(F)C(F)(F)C(F)(F)C(F)(F)F`, the result was inactive.

Consider `CCN(CC)c1ccc(C=O)c(O)c1`, for which the result was inactive.

With `Brc1nc2ccccc2s1`, the result was inactive.

As for `OC(O)C(F)(F)C(F)(F)F`, the outcome was inactive.

In the case of `NC(=O)C(F)(F)C(F)(F)C(F)(F)C(F)(F)C(F)(F)C(F)(F)C(F)(F)F`, the result was inactive.

On to `NS(=O)(=O)C(F)(F)C(F)(F)C(F)(F)C(F)(F)C(F)(F)C(F)(F)F`, for which the result was inactive.

Take `NC(=O)C(F)(F)C(F)(F)C(F)(F)F`: the outcome was inactive.

With `CC1=CC2C3C=CC(C3)C2C1C` (stereo not given), the outcome was inactive.

Regarding `OCCCC(F)(F)C(F)(F)C(F)(F)C(F)(F)C(F)(F)C(F)(F)C(F)(F)C(F)(F)F`, the AC50 was 10.1 µM (active) and 9.64 µM (active).

With `CCN(CCO)S(=O)(=O)C(F)(F)C(F)(F)C(F)(F)C(F)(F)C(F)(F)C(F)(F)C(F)(F)C(F)(F)F`, the outcome was inactive and the AC50 is 43 µM (active).

As to `O=C=Nc1cccc2c(N=C=O)cccc12`, the result was inactive.

For the compound `C=C(C)C(=O)OCC(F)(F)C(F)(F)C(F)(F)C(F)F`, the result was inactive.

In the case of `Cc1cc(C)c(O)c(C(C)(C)C)c1`, the AC50 is 36.8 µM (active).

Take `O=C=NCc1cccc(CN=C=O)c1`: the outcome was inactive.

With `CCN(CC)c1ccc2c(c1)Oc1cc(N(CC)CC)ccc1C21OC(=O)c2ccccc21`, the outcome was inactive.

In the case of `O=S(=O)(O)CCC(F)(F)C(F)(F)C(F)(F)C(F)(F)F`, the result was inactive.

With `FC(F)(F)C(F)(F)C(F)(F)CC1CO1` (stereo not given), the result was inactive.

For the compound `OCC(F)(F)C(F)(F)C(F)(F)C(F)(F)C(F)(F)C(F)(F)C(F)(F)C(F)(F)CO`, the AC50 is 54.4 µM (active) and the result was inactive.

For the compound `NC(=O)C(F)(F)C(F)(F)C(F)(F)C(F)(F)C(N)=O`, the result was inactive.

As for `CC(C)CCCC(C)CCO` (stereo not given), the outcome was inactive.

As to `NCC(F)(F)C(F)(F)C(F)(F)C(F)(F)C(F)(F)C(F)(F)F`, the result was inactive.

Take `O=C(c1ccccc1)c1ccc(O)cc1O`: the outcome was inactive.
